Reference: PubChem BioAssay (NCI)
This is part of a sample that, as a whole, favours compounds with a hit. Of some 83,000 tested, about 20% had one in any assay.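 The endpoint reported here, percent growth, reads 100 for growth as untreated, 0 for no net growth and -100 for all cells dead.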 The source made the active and inactive calls. How the source made its calls: active means growth percent below 10; inactive means the rest.

What was measured:
Experiment in all cases: NCI-60 one-dose screen, 48 h (100 = growth as untreated, 0 = no growth, -100 = all killed)
Settings in all cases: 10 µM
SN12C renal = system: SN12C renal
UO-31 renal = system: UO-31 renal
TK-10 renal = system: TK-10 renal
ACHN renal = system: ACHN renal
CAKI-1 renal = system: CAKI-1 renal
A498 renal = system: A498 renal
CCRF-CEM leukemia = system: CCRF-CEM leukemia
SR leukemia = system: SR leukemia
MOLT-4 leukemia = system: MOLT-4 leukemia

Measured: growth

Cc1cc(=O)n2nnc3c4ccccc4ccc3n12
active: SR leukemia 9.54%
inactive: SN12C renal 37.2% | UO-31 renal 46.8% | TK-10 renal 74.1% | ACHN renal 78.1% | CAKI-1 renal 67.8% | A498 renal 108% | CCRF-CEM leukemia 23.4%

COc1ccc(-c2nn(-c3cccc(NC(=O)Nc4cccc(C(F)(F)F)c4)c3)cc2-c2ccncc2)cc1Cl
active: UO-31 renal -4.03% | CAKI-1 renal 1.63% | A498 renal 0.293% | CCRF-CEM leukemia 2.2% | MOLT-4 leukemia 2.54% | SR leukemia 4.34%
inactive: SN12C renal 19.7% | TK-10 renal 11.8% | ACHN renal 17.5%

COC(=O)C(C(C[N+](=O)[O-])c1ccccc1)=P(c1ccccc1)(c1ccccc1)c1ccccc1 (stereo not given)
inactive: SN12C renal 100% | UO-31 renal 73.1% | TK-10 renal 97.2% | ACHN renal 93.9% | CAKI-1 renal 84.3% | A498 renal 59.8% | CCRF-CEM leukemia 77.1% | MOLT-4 leukemia 90.3% | SR leukemia 14.6%

Cc1cc(Cc2cc(C)c(O)c(C)c2)cc(C)c1O
inactive: SN12C renal 65.3% | UO-31 renal 61.2% | TK-10 renal 77.5% | ACHN renal 72.1% | CAKI-1 renal 42.8% | A498 renal 97.5% | MOLT-4 leukemia 22.8% | SR leukemia 25.1%

O=S(=O)(NCCNc1nccc(-c2c(-c3ccc(F)cc3)nc3sccn23)n1)c1ccc2ccccc2c1
inactive: SN12C renal 80.7% | UO-31 renal 43.4% | TK-10 renal 83.7% | ACHN renal 56.6% | CAKI-1 renal 68.5% | A498 renal 79.5% | CCRF-CEM leukemia 61.7% | MOLT-4 leukemia 54% | SR leukemia 46.6%

Cc1ncc(-c2ccoc2)c(NC2CCCCCC2)n1
inactive: SN12C renal 98.5% | UO-31 renal 71.7% | TK-10 renal 109% | ACHN renal 99.6% | CAKI-1 renal 94.4% | A498 renal 105% | CCRF-CEM leukemia 107% | MOLT-4 leukemia 84% | SR leukemia 96.1%

N=C(N)c1ccc(-c2ccc(-c3ccccc3)o2)nc1
inactive: SN12C renal 86.6% | UO-31 renal 65.7% | TK-10 renal 111% | ACHN renal 92.4% | CAKI-1 renal 83.8% | A498 renal 45.7% | CCRF-CEM leukemia 82.5% | MOLT-4 leukemia 60% | SR leukemia 55.6%

O=C(c1ccc(Cl)cc1Cl)N1CCOCC1
inactive: SN12C renal 105% | UO-31 renal 83.4% | TK-10 renal 101% | ACHN renal 103% | A498 renal 91.2% | CCRF-CEM leukemia 106% | MOLT-4 leukemia 99.1%

COc1ccc(Nc2nc3ccc(NC(=O)NC4CCCCC4)cc3[nH]c2=O)cc1
inactive: SN12C renal 91.6% | UO-31 renal 94.5% | TK-10 renal 117% | ACHN renal 94.8% | CAKI-1 renal 87.7% | A498 renal 109% | CCRF-CEM leukemia 91.6% | SR leukemia 103%

O=C(O)c1ccc(P(=O)(O)O)c([N+](=O)[O-])c1
inactive: SN12C renal 101% | UO-31 renal 86% | TK-10 renal 108% | ACHN renal 103% | CAKI-1 renal 94.7% | A498 renal 93.9% | MOLT-4 leukemia 111% | SR leukemia 87.7%

CCOC(=O)N1C=CC2C=CC1C1C=CC=CC2N1C(=O)OCC (stereo not given)
inactive: SN12C renal 99.3% | UO-31 renal 83.4% | TK-10 renal 111% | ACHN renal 101% | CAKI-1 renal 84.5% | A498 renal 89.7% | MOLT-4 leukemia 95.5%

O=C(Nc1cccc(-n2cc(-c3ccncc3)c(-c3ccc(O)c(Cl)c3)n2)c1)Nc1cccc(C(F)(F)F)c1
inactive: SN12C renal 10.3% | A498 renal 76.6%
active: UO-31 renal -9.43% | TK-10 renal -0.882% | ACHN renal 8.15% | CAKI-1 renal -14.5% | CCRF-CEM leukemia -0.796% | MOLT-4 leukemia -25% | SR leukemia -16.7%

N#Cc1ncc(Br)c(NC2CCCCCC2)n1
inactive: SN12C renal 93.5% | UO-31 renal 84.7% | TK-10 renal 134% | ACHN renal 100% | CAKI-1 renal 89.4% | A498 renal 103% | CCRF-CEM leukemia 85% | MOLT-4 leukemia 86.8% | SR leukemia 80.9%

Nc1c(C(=O)Nc2ccccc2)sc2nc3c(cc12)CCCC3
inactive: SN12C renal 40.1% | UO-31 renal 44.7% | TK-10 renal 71.7% | ACHN renal 51.5% | CAKI-1 renal 26.7% | CCRF-CEM leukemia 13.1% | MOLT-4 leukemia 15.7% | SR leukemia 10.8%
active: A498 renal -8.95%

CCN(CC)CCSCCN(CC)CC
inactive: SN12C renal 101% | UO-31 renal 97.1% | TK-10 renal 103% | ACHN renal 99% | CAKI-1 renal 98% | A498 renal 89.4% | CCRF-CEM leukemia 91.9% | MOLT-4 leukemia 105% | SR leukemia 98.5%

O=C1/C(=C/c2ccc([N+](=O)[O-])o2)Oc2ccccc21
active: SN12C renal -2.18% | UO-31 renal -61.5% | TK-10 renal -55.8% | ACHN renal -9.64% | CAKI-1 renal -4.42% | CCRF-CEM leukemia -1.87% | SR leukemia 9.39%
inactive: A498 renal 70.3%

O=C(c1cccs1)c1ccccc1Cc1ccccc1
inactive: SN12C renal 96.4% | UO-31 renal 80.3% | TK-10 renal 94.5% | ACHN renal 100% | CAKI-1 renal 89.6% | A498 renal 58.4% | CCRF-CEM leukemia 93.7% | MOLT-4 leukemia 92.5% | SR leukemia 93.1%

c1ccc(CSc2nnc3c4c5c(sc4nc(-c4cccnc4)n23)CCCCCC5)cc1
inactive: SN12C renal 56.5% | UO-31 renal 94.8% | TK-10 renal 72.2% | ACHN renal 73.7% | CAKI-1 renal 71.6% | A498 renal 58.5% | CCRF-CEM leukemia 25.2% | SR leukemia 46.5%

COc1cc(NC(=O)c2sc3nc4c(cc3c2N)C(O)CCC4)cc(OC)c1 (stereo not given)
inactive: SN12C renal 93.5% | UO-31 renal 85.1% | TK-10 renal 102% | ACHN renal 100% | CAKI-1 renal 90.4% | A498 renal 55.2% | CCRF-CEM leukemia 68.7% | MOLT-4 leukemia 63.1% | SR leukemia 16.8%

COc1ccc(-c2nc3sc(-c4ccccc4)c(-c4ccccc4)n3c2/C=C/C(=O)c2ccccn2)cc1
inactive: SN12C renal 86.6% | UO-31 renal 66% | TK-10 renal 90.7% | ACHN renal 66.2% | CAKI-1 renal 87.1% | A498 renal 96.1% | CCRF-CEM leukemia 52.4% | MOLT-4 leukemia 45.7% | SR leukemia 78.4%

N#Cc1cccc(OCc2nc(N)nc(N)c2-c2ccc(Cl)c(Cl)c2)c1
inactive: SN12C renal 33.3% | UO-31 renal 33.6% | TK-10 renal 46.1% | ACHN renal 17.7% | A498 renal 53.5% | MOLT-4 leukemia 32.7% | SR leukemia 18.1%

Cc1cc2c(C)c3cc(C)c(N)cc3nc2cc1N
active: UO-31 renal 7.87% | TK-10 renal -4.14% | ACHN renal 9.76% | A498 renal -5.82% | CCRF-CEM leukemia 6.08% | MOLT-4 leukemia -7.23% | SR leukemia -24.3%
inactive: SN12C renal 12.5%

COc1cc(C2CC(c3ccc(Nc4ccnc5cc(Cl)ccc45)cc3)=NN2c2ccc(Cl)cc2)cc(OC)c1OC (stereo not given)
inactive: SN12C renal 59.5% | UO-31 renal 18.4% | TK-10 renal 64.1% | CAKI-1 renal 18.6% | A498 renal 52.3% | CCRF-CEM leukemia 28% | MOLT-4 leukemia 31.5% | SR leukemia 12.2%

COc1ccc(Nc2ncnc3c2c(SC)nn3-c2ccccc2)cc1
inactive: SN12C renal 83.8% | UO-31 renal 77.2% | TK-10 renal 117% | ACHN renal 100% | A498 renal 118% | CCRF-CEM leukemia 98.5% | MOLT-4 leukemia 88.1% | SR leukemia 84.2%

CN(C)Cc1cn(-c2ncc(-c3ccc(C(F)(F)F)cc3)c(NC3CCCCCC3)n2)nn1
inactive: SN12C renal 87.5% | UO-31 renal 42.9% | TK-10 renal 85.2% | ACHN renal 92.1% | A498 renal 76.9% | CCRF-CEM leukemia 80.6% | MOLT-4 leukemia 74.8% | SR leukemia 39.6%

O=C(Nc1cccc(-n2cc(-c3ccncc3)c(-c3cc(O)cc(Cl)c3)n2)c1)c1cc(C(F)(F)F)cc(C(F)(F)F)c1
active: SR leukemia 3.15%
inactive: SN12C renal 50.3% | UO-31 renal 49.1% | TK-10 renal 73% | CAKI-1 renal 58.5% | A498 renal 40.3% | CCRF-CEM leukemia 26.9% | MOLT-4 leukemia 19.5%

COc1ccc(-c2cc(/C=C/C(=O)c3cc(OC)c(OC)c(OC)c3)[nH]n2)cc1OC
active: SN12C renal 8.28% | UO-31 renal -92.1% | TK-10 renal -33.2% | ACHN renal -61.9% | A498 renal -2.03% | CCRF-CEM leukemia 4.09% | MOLT-4 leukemia 3.41% | SR leukemia 3.11%

CCC(=O)N1C/C(=C/c2ccc(OC)cc2)C(=O)/C(=C/c2ccc(OC)cc2)C1
inactive: SN12C renal 27.4% | TK-10 renal 70.3% | CAKI-1 renal 13.1% | A498 renal 83.5% | MOLT-4 leukemia 11%
active: UO-31 renal -7.25% | CCRF-CEM leukemia -5.27% | SR leukemia -11%

C#Cc1ccc(-n2c(/C=C/c3ccc4ccccc4n3)nc3ncccc3c2=O)cc1
active: SN12C renal -15% | UO-31 renal -91.7% | TK-10 renal -44.4% | ACHN renal 2.7% | A498 renal -69.1% | CCRF-CEM leukemia -15.1% | MOLT-4 leukemia -7.6% | SR leukemia -17.9%

CCN1CCCC1CNC(=O)c1ncc(-c2ccc(C(F)(F)F)cc2)c(NC2CCCCCC2)n1 (stereo not given)
inactive: SN12C renal 86.7% | UO-31 renal 45% | TK-10 renal 74.1% | CAKI-1 renal 83% | A498 renal 58.3% | CCRF-CEM leukemia 63.3% | MOLT-4 leukemia 66.3%
active: SR leukemia -16.6%

CC(=O)N1N=C(c2ccc(Cl)cc2)CC1c1sc(Cl)nc1Cl (stereo not given)
inactive: SN12C renal 69.6% | UO-31 renal 40.9% | TK-10 renal 68.8% | CAKI-1 renal 75.9% | CCRF-CEM leukemia 93.4% | MOLT-4 leukemia 77.6% | SR leukemia 58.5%
active: A498 renal 9.27%

O=S(=O)(NCCCNc1nccc(-c2c(-c3ccc(F)cc3)nc3sccn23)n1)c1ccc2ccccc2c1
inactive: SN12C renal 49.2% | UO-31 renal 13.1% | TK-10 renal 35.4% | CAKI-1 renal 33.2% | A498 renal 62.4% | CCRF-CEM leukemia 28.3% | MOLT-4 leukemia 35% | SR leukemia 28.5%
